The structures appear in SMILES notation. Measured potencies and affinities stand elsewhere. Calls of active or inactive are those of the source. The rule behind the calls is not given here.

This assay is described as follows: HepG2 cell cytotoxicity, dose response, cytotoxicity control, set 3 (AID 504853). The following applies: series mostly up to 50 µM.
`COC(=O)c1ccc(CNc2c(N3CCCC3)c(=O)c2=O)cc1`: the compound was classed as inactive.
In the case of `CC(Sc1nc2ccccc2c(=O)[nH]1)C(=O)NC1CCCCC1` (stereo unspecified) it was “inactive”; in that of `CC(C)NC(=O)CSc1nc2ccccc2c(=O)[nH]1`, “inactive”.
As for `O=c1[nH]c(SCc2ccccc2Cl)nc2c1CCCC2`, the entry is “inactive”; as for `Cc1nc(SCC(=O)NCCC(C)C)[nH]c(=O)c1C`, “inactive”.
As for `CN1CCC(NC(=O)CSc2nc3ccccc3c(=O)[nH]2)CC1`, the entry is “inactive”; as for `Cc1cnc(SCC(=O)NC2CCCCC2)[nH]c1=O`, “inactive”; as for `Cc1cccc(/C=C/C(=O)c2ccc([N+](=O)[O-])o2)c1`, “inactive”.
Regarding `CCC(Sc1nc2ccccc2c(=O)[nH]1)C(=O)Nc1cccc(OC)c1` (stereo unspecified), the compound was classed as inactive.
With `O=C(CSc1nc2ccccc2c(=O)[nH]1)N1CCOCC1`, the result was inactive.
As for `O=C(CSc1nc2c(c(=O)[nH]1)CCCC2)NC1CCCCC1`, the entry is “inactive”.
In the case of `Cn1c(SCC(=O)NC2CCCCC2)nc2ccccc2c1=O` it was “inactive”; in that of `O=C(CSc1ncccn1)NC1CCCCC1`, “inactive”.
In the case of `COc1ccc(NC(=O)CSc2nc3ccccc3c(=O)[nH]2)cc1` it was “inactive”.
On to `CCSc1nc2ccccc2c(=O)[nH]1`, for which the compound was called inactive.
In the case of `CCC(Sc1nc2c(c(=O)[nH]1)CCC2)C(=O)Nc1cccc(OC)c1` (stereo unspecified) it was “inactive”; in that of `CN(C(=O)CSc1nc2ccccc2c(=O)[nH]1)C1CCCCC1`, “inactive”.
In the case of `Cc1[nH]c(=S)[nH]c(=O)c1C` it was “inactive”; in that of `CC[N+](C)(CC)CCCCOc1ccc2c(c1)C(=O)c1cc(OCCCC[N+](C)(CC)CC)ccc1-2`, “inactive”; in that of `Cc1nc(SCC(=O)NC2CCCC2)[nH]c(=O)c1C`, “inactive”.
As for `CCOC1OC(=O)C(Cl)=C1Nc1ccccc1C` (stereo unspecified), the entry is “inactive”; as for `COC(=O)C(Nc1nc(SCC(=O)NC2CCCCC2)nc2ccccc12)c1ccccc1` (stereo unspecified), “inactive”.
For the compound `O=C(CSc1ccccn1)NC1CCCCC1`, the result was inactive.
As for `Cc1cc(=O)[nH]c(=S)[nH]1`, the entry is “inactive”.
Take `Cc1nc(SCC(=O)N(C)c2ccccc2)[nH]c(=O)c1C`: the outcome was inactive.
As for `Cc1ccc(NC(=O)COC(=O)CCc2c[nH]c3ccccc23)cc1[N+](=O)[O-]`, the entry is “inactive”.

(Values after PubChem BioAssay AID504853 (Southern Research Specialized Biocontainment Screening …, 2011).)
